{
  "source": "PubChem BioAssay",
  "data": [
    {"assay": "COS7 lysate on small-molecule microarray, probe aHis, 635 nm (AID 1123);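 note: z-score combines 667nm fluorescence intensity with signal-to-noise per printed compound spot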", "settings": "COS7 cell lysate, fluorescence, higher = more signal", "values": [
      {"compound": "[N-]=[N+]=NCc1ccccc1[C@H]1OC(c2ccc(OCCCO)cc2)=N[C@@]1(Cc1ccccc1)C(=O)NCC(O)CO", "note": "(stereo partly specified)", "composite z-score": 3.42},
      {"compound": "NC(=O)NCC#Cc1ccc2c(c1)[C@]1(C(=O)N2)[C@H](c2ccccc2OCCO)N2[C@H](c3ccccc3)[C@H](c3ccccc3)OC(=O)[C@H]2[C@@H]1C(=O)N1CCCCCCC1", "composite z-score": 3.72},
      {"compound": "CC(C)(C)OC(=O)CC[C@@]1(C(N)=O)N=C(c2ccc(OCCCO)cc2)O[C@@H]1c1ccccc1N=[N+]=[N-]", "composite z-score": 2.08},
      {"compound": "C=CCC(OC(C)=O)[C@@H]1[C@@H](N(Cc2ccc(-c3cccc(C(F)(F)F)c3)o2)C(=O)Cc2ccc(OC)cc2)c2cc(OCCCO)ccc2N1C(=O)Cc1ccc(OC)cc1", "note": "(stereo partly specified)", "composite z-score": 0.043},
      {"compound": "CCOC(=O)C1=CC[C@@H](c2cccc(Cl)c2)N(S(=O)(=O)c2ccc(C)cc2)[C@H]1c1ccc(C#N)cc1", "composite z-score": 2.86},
      {"compound": "Cc1ccc(F)cc1S(=O)(=O)N[C@@H]1CCN(Cc2ccc(C(F)(F)F)cc2)C1", "composite z-score": 0.0774},
      {"compound": "C/C=C/[C@H](CCn1cc([C@H](O)c2ccccc2)nn1)[Si](C)(C)c1ccc(OC)cc1", "composite z-score": -0.092},
      {"compound": "COCC1C2CC[C@H]3C(OCc4ccc(F)cc4C(F)(F)F)OC[C@]4(C)[C@H]3C2=C(CN4C(=O)OC(C)(C)C)[C@H](C)C1COC", "note": "(stereo partly specified)", "composite z-score": 3.39},
      {"compound": "C=C(/C(=C/C[C@@H](OC(=O)c1ccncc1)c1ccc(CO)o1)c1cc(C(=O)OC)ccc1OC)C(C)C", "composite z-score": 1.13},
      {"compound": "O=C1O[C@@H](c2ccccc2)[C@@H](c2ccccc2)N2[C@@H](c3ccc(O)cc3)[C@]3(C(=O)Nc4ccccc43)[C@@H](C(=O)N3CCCCCCC3)[C@H]12", "composite z-score": 3.78},
      {"compound": "COC(=O)[C@@]1(Cc2ccc(F)cc2)[C@H]2c3cc(C(=O)N4CCCC4)n(CCc4ccc(OC)c(Br)c4)c3C[C@H]2CN1C(=O)c1ccccc1", "composite z-score": 3.26},
      {"compound": "Cc1c(NC(=O)/C(C#N)=C/C=C/c2ccccc2)c(=O)n(-c2ccccc2)n1C", "composite z-score": 0.811},
      {"compound": "C=C(C(=O)CC[C@@H](OC(=O)c1cccnc1)c1ccc(OCCO)cc1)C(C)C", "composite z-score": -0.266},
      {"compound": "O=c1cccc(-c2cccc3ccccc23)o1", "composite z-score": 0.458},
      {"compound": "Cc1ccc(S(=O)(=O)N2CC(C(=O)O)=CCC2c2ccccc2)cc1", "note": "(stereo unspecified)", "composite z-score": 1.21},
      {"compound": "O=S(=O)(NCCCO)c1ccc(Br)cc1", "composite z-score": 0.0505},
      {"compound": "C=CCOC(=O)[C@@H]1[C@H]2C(=O)O[C@H](c3ccccc3)[C@H](c3ccccc3)N2[C@H](c2ccc(OCCOC(=O)[C@H]3C[C@H]4C(=O)N[C@@H](Cc5ccccc5)C(=O)N4[C@H]3c3ccc(O)cc3)cc2)[C@@]12C(=O)Nc1ccc(I)cc12", "composite z-score": 0.931},
      {"compound": "C=CCNC(=O)[C@H]1[C@@H]2C(=O)O[C@@H](c3ccccc3)[C@@H](c3ccccc3)N2[C@@H](c2ccc(O)cc2)[C@]12C(=O)Nc1ccc(C#Cc3ccc(OC)cc3)cc12", "composite z-score": 1.68},
      {"compound": "C[N+](C)(C)CCCC[C@@H]1NC(=O)[C@H]2C[C@@H](C(=O)O)[C@@H](c3cccc(OCCO)c3)N2C1=O", "composite z-score": 3.12},
      {"compound": "Cn1c2c(c3ccccc31)C(=O)C1NC2C=CC1(C)C(=O)OCc1ccccc1", "note": "(stereo unspecified)", "composite z-score": 1.77},
      {"compound": "CCCCC(=C=CC[C@H](O)c1ccccc1OCCO)C[C@H](O)c1cc(Cl)cc(Cl)c1O", "composite z-score": 0.499},
      {"compound": "COc1c(C)cc(-c2cc3c(c(-c4ccccc4)n2)[Si](C(C)C)(C(C)C)O[C@H]3c2ccccc2)cc1C", "composite z-score": 0.0732},
      {"compound": "C=CCN1Cc2ccccc2C[C@]2(N=C(c3ccc(OCCCO)cc3)O[C@@H]2c2ccccc2)C1=O", "composite z-score": 2.42},
      {"compound": "O=C(N1CCCCC1)[C@]1(CCS(=O)(=O)c2ccccc2)N=C(c2ccc(OCCCO)cc2)O[C@@H]1c1ccccc1", "composite z-score": 2.08},
      {"compound": "COc1ccc([Si](C)(C)[C@@H]2[C@@H](CCO)O[C@]3(C(=O)N(Cc4ccccc4)c4ccc(N(C=O)c5ccccc5)cc43)[C@H]2C)cc1", "composite z-score": 0.937},
      {"compound": "Cc1ccc(S[C@]2(C(=O)NCCCN(C)C)CC(=O)N(C(C)C)[C@@H]2c2ccc(CO)cc2I)cc1", "composite z-score": 1.23},
      {"compound": "C=C(COC)C(=O)CC[C@H](OC(=O)c1cccnc1)c1ccccc1OCCO", "composite z-score": 0.765},
      {"compound": "CC(c1ccccc1)C(O)C1C=CC2C(=O)N(Cc3ccccc3)C(=O)C2N1n1cnnc1", "note": "(stereo unspecified)", "composite z-score": 1.06},
      {"compound": "CN1C(=O)C2C=CC(C(O)C(C)(C)C)N(Nc3ccccc3)C2C1=O", "note": "(stereo unspecified)", "composite z-score": 2.78},
      {"compound": "CS(=O)(=O)CCOC(=O)C1=CC(c2ccc(CO)cc2)=CC(c2cccs2)N(Cc2cccc(OC(F)(F)F)c2)C=C1C(=O)OCCS(C)(=O)=O", "note": "(stereo unspecified)", "composite z-score": 1.68},
      {"compound": "Cc1ccc([C@H]2C(C(=O)O)=C[C@@H](C(C)C)N2S(=O)(=O)c2ccc(C)cc2)cc1", "composite z-score": 2.86}
    ]}
  ]
}
